Like-named read-outs stand apart in the source and are kept apart here. Screen size: about 13,000 compounds; about 3,200 (25%) showed an effect of 50% or more. Some of the results follow.
Test system: P. falciparum stage V gametocytes
Set-up: BacTiter-Glo ATP luminescence viability of purified stage V gametocytes in 384-well plates, per cent inhibition versus DMSO
Conditions: 48 h, 5 µM, inhibitor

## N[C@@H](CCNCc1ccc(-c2cccnc2)cc1)Cc1ccc(F)c(F)c1 [TCMDC-132122]
  % Inhibition: 33.59%

## O=C(Nc1ccc(F)cc1)NC1CCN(c2ccnc3ccccc23)C1 (stereo not drawn) [TCMDC-133577]
  % Inhibition: 52.59%

## CN(C)C(=O)c1ccc(CN(Cc2ccc3c(c2)OCCO3)Cc2ccc3c(c2)OCO3)cc1 [TCMDC-136612]
  % Inhibition: -1.47%

## COc1ccc2nccc([C@@H](O)CN3CCC(NCc4nc5ccc(F)cc5[nH]4)CC3)c2c1 [TCMDC-140651]
  % Inhibition: -60.2%

## Cc1ccc(CCC(C)NCC(O)c2cccc(C(F)(F)F)c2)cc1 (stereo not drawn) [TCMDC-131446]
  % Inhibition: 13.09%

## Oc1c(CN2CCCC(C(F)(F)F)C2)cc(Cl)c2ccccc12 (stereo not drawn) [TCMDC-124857]
  % Inhibition: 96.48%

## Cc1nc(NCCc2cnc[nH]2)cc(NCc2ccccc2)n1 [TCMDC-135164]
  % Inhibition: -1.635%

## Cc1cccc2[nH]c(-c3ccc(-c4ccc(CN5CCCCC5)cc4)cc3)nc12 [TCMDC-133901]
  % Inhibition: -1.455%

## O=C(/C=C/c1ccc(Cl)c(Cl)c1)NCCCCCN1CCC(c2c[nH]c3ccccc23)CC1 [TCMDC-139172]
  % Inhibition: 95.4%

## CCOc1cc2ncnc(Nc3cc(Cl)c(Cl)c(Cl)c3)c2cc1OCC [TCMDC-131926]
  % Inhibition: 9.404%

## Cc1c(C)c2c(c(C)c1O)CC[C@](C)(C(=O)NC1CCC(CN3CCC(c4c[nH]c5ccccc45)CC3)CC1)O2 (stereo partly drawn) [TCMDC-139895]
% Inhibition
  % Inhibition: -20.01%

## NC(=O)C1CCN(Cc2cccc(-c3cccc(-c4nc5cc(C(F)(F)F)ccc5[nH]4)c3)c2)CC1.O=C(O)C(F)(F)F [TCMDC-132696]
  % Inhibition: -65.64%

## CC(C)(C)c1ccc2nc(-c3ccc(C(=O)NCc4cccc(C(F)(F)F)c4)cc3)[nH]c2c1 [TCMDC-140454]
  % Inhibition: 18.91%

## Cc1[nH]c2ccccc2c1C1=CCN(CCCCC2(C)C(=O)Nc3cccc(F)c32)CC1 (stereo not drawn) [TCMDC-140942]
  % Inhibition: 52.59%

## COCCNC(=O)C(CNC(=O)c1ccc2c(c1)OCO2)NC(=O)c1ccc(-c2ccccc2)cc1 (stereo not drawn) [TCMDC-140308]
  % Inhibition: -7.15%

## Cn1ccc(-c2cccc(Nc3ccnc4cc(-c5nccs5)ccc34)c2)n1 [TCMDC-138336]
  % Inhibition: 105.5%

## Cc1ccc(C(=O)Nc2cccc(CN3CCCN(Cc4ccc(O)cc4)CC3)c2)cc1 [TCMDC-141815]
  % Inhibition: 21.11%

## Cc1c(C)c2c(c(C)c1O)CC[C@](C)(C(=O)NC1CCC(CN3CCC(c4c[nH]c5ccccc45)CC3)CC1)O2 (stereo partly drawn) [TCMDC-139890]
% Inhibition
  % Inhibition: -54.12%

## O=C(Cc1cccnc1)Nc1cccc(-c2cccc(-c3nc4ccc(C(F)(F)F)cc4[nH]3)c2)c1 [TCMDC-136815]
  % Inhibition: 21.33%

## CCCc1nc2c(N3CCCN(C(=O)NC4CCCCC4)CC3)cccc2n1Cc1ccccn1 [TCMDC-134632]
  % Inhibition: -23.2%

## COc1ccc2nc(C)cc(Nc3ccc(Oc4ccc(Cl)cc4)c(Cl)c3)c2c1 [TCMDC-123477]
  % Inhibition: -13.35%

## O=C(/C=C/c1ccc(I)cc1)NCCCCCN1CCC(c2c[nH]c3ccccc23)CC1 [TCMDC-139198]
  % Inhibition: 49.23%

## CCNc1cc(C(=O)N[C@@H](Cc2ccccc2)[C@H](O)CNCCc2ccccc2)cc(N2CCCC2=O)c1 [TCMDC-141682]
  % Inhibition: 21.5%

## Cc1ccc(C2CCN(CCCCNC(=O)c3ccc(-c4ccc(C(F)(F)F)cc4)cc3)CC2)c(O)c1 [TCMDC-138538]
  % Inhibition: 45.11%

## CN1CCN(CCCN(Cc2ccc(-c3cccc(CNCc4ccc5c(c4)OCO5)c3)cc2)C(=O)Nc2ccccc2)CC1 [TCMDC-140606]
  % Inhibition: 65.32%

## Cc1ccc(NC(=O)Nc2ccc(Cn3ncc(N4CCCNCC4)c(Cl)c3=O)cc2)cc1 [TCMDC-133332]
  % Inhibition: 5.468%

## OC1CCCN(Cc2cccc(-c3ccc(-c4nc5ccc(C(F)(F)F)cc5[nH]4)cc3)c2)C1 (stereo not drawn) [TCMDC-133814]
  % Inhibition: -59.43%

## CN1CCCC1CCNCc1cccc(-c2cnc(N(C)C3CCCCC3)nc2)c1 (stereo not drawn) [TCMDC-133141]
  % Inhibition: 75.89%

## Nc1nc(N)c2c(Cc3ccc(Br)cc3)cccc2n1 [TCMDC-137800]
  % Inhibition: 14.7%

## Cc1cccc2nc(-c3ccc(-c4ccc(CN5CCCCC5)cc4)s3)[nH]c12.O=C(O)C(F)(F)F [TCMDC-133902]
  % Inhibition: -19.5%

## CC(C)CC1c2[nH]c3ccccc3c(=O)c2CN1C(=O)OC(C)(C)C (stereo not drawn) [TCMDC-134513]
  % Inhibition: 44.74%

## COC(=O)c1ccc(CC(C)NCC(O)c2cccc3ccccc23)cc1 (stereo not drawn) [TCMDC-131432]
  % Inhibition: 16.03%

## O=C(NCCc1ccccc1)c1cc(-c2cccnc2)cnc1NCC1CC1 [TCMDC-136700]
  % Inhibition: 4.382%

## COc1ccc(-c2nc(-c3ccc([N+](=O)[O-])cc3)no2)cc1OC [TCMDC-125731]
  % Inhibition: 16.37%

## FC(F)(F)c1ccc2nc(-c3ccc(-c4ccc(CNCc5ccccc5)cc4)cc3)[nH]c2c1 [TCMDC-132705]
  % Inhibition: 55.9%

## O=C(COc1ccccc1Cc1ccccc1)Nc1cc(Cl)ccc1-n1cncn1 [TCMDC-125098]
  % Inhibition: -48.08%

## CCNc1cc(C)nc(Nc2ccc(NC(=O)C3CCCC3)cc2)n1 [TCMDC-124980]
  % Inhibition: -0.5513%

## Cc1noc(C)c1-c1ccc2c(Nc3ccc(Cl)cc3)c(C(N)=O)cnc2c1.Cl [TCMDC-136010]
  % Inhibition: 9.933%

## Cc1cc(NCc2ccccc2)nc2cc(O)ccc12 [TCMDC-125297]
  % Inhibition: 15.33%

## COc1ccccc1CCNc1nc(C)cc(N[C@@H](Cc2ccccc2)C(=O)NCc2cccs2)n1 [TCMDC-134802]
  % Inhibition: 51.92%

## Cc1[nH]c(C)c(-c2ccc(OCCSc3ccncc3)cc2)c(=O)c1Br [TCMDC-135220]
  % Inhibition: 64.24%

## Clc1ccccc1CNc1noc(-c2sccc2Br)n1 [TCMDC-134189]
  % Inhibition: -9.305%
